Results filed as inconclusive are left out. Where a call stands in place of a potency, no number is given. Activity calls are given as the source filed them. Unless noted, calls follow the shape of the dose curve; as a rule, active = well fitted curve in the direction sought with a large enough effect in the repeat runs; inconclusive = weak or mixed curves; inactive = no such curve, though single readings can be large; an effect the other way counts as inactive or inconclusive.
Columns and labels:
[1] = qHTS assay to identify small molecule antagonists of the glucocorticoid receptor (GR) signaling pathway - cell viability counter screen (AID 720693); also: nearly all actives have a fitted effect of over 55% in size; also: potency is read from the fitted curve at half-maximal effect
[2] = qHTS assay for identifying genotoxic compounds that show differential cytotoxicity against isogenic chicken DT40 cell lines with known DNA damage response pathways - wild type cell line (AID 743012); also: nearly all actives have a fitted effect of over 60% in size; also: potency is read from the fitted curve at half-maximal effect
Outline: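 Cytotoxicity in repair-proficient parental chicken DT40 cells serves as the comparator for Rad54/Ku70- and Rev3-deficient lines. Cells were exposed to compounds for 40 h at 37 C/5% CO2, and ATP-based luminescence (CellTiter-Glo) measured viability.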

[3] = qHTS assay for identifying genotoxic compounds that show differential cytotoxicity against isogenic chicken DT40 cell lines with known DNA damage response pathways - Rev3 mutant cell line (AID 743014); also: nearly all actives have a fitted effect of over 55% in size; also: potency is read from the fitted curve at half-maximal effect
[4] = qHTS assay for identifying genotoxic compounds that show differential cytotoxicity against isogenic chicken DT40 cell lines with known DNA damage response pathways - Rad54/Ku70 mutant cell line (AID 743015); also: nearly all actives have a fitted effect of over 60% in size; also: potency is read from the fitted curve at half-maximal effect
[5] = qHTS assay to identify small molecule antagonists of the androgen receptor (AR) signaling pathway - cell viability counter screen (AID 743033; also: nearly all actives have a fitted effect of over 45% in size; also: potency is read from the fitted curve at half-maximal effect)
[6] = biological target: Androgen receptor (Homo sapiens) (UniProt P10275); experiment: qHTS assay to identify small molecule antagonists of the androgen receptor (AR) signaling pathway (AID 743035; active = well fitted inhibition curve with a large enough effect in the signal ratio in the repeat runs, not every such curve was filed as active; the % refers to the signal ratio; also: potency is read from the fitted curve at half-maximal effect)
Outline: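 Steps: seed AR-UAS-bla GripTite HEK293 cells, incubate 4 h at 37C; pin in test compound, then add agonist R1881; incubate 16 h at 37C; add LiveBLAzer B/G FRET substrate, 2 h at room temperature; read fluorescence.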

[7] = biological target: Androgen receptor (Homo sapiens) (UniProt P10275); experiment: qHTS assay to identify small molecule agonists of the androgen receptor (AR) signaling pathway (AID 743036; active = well fitted activation curve with a large enough effect in the signal ratio in the repeat runs, with a control signal flat, not every such curve was filed as active; the % refers to the signal ratio)
Outline: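 AR-UAS-bla HEK293 cells, plated 4 h before dosing, were treated with compound for 16 h at 37C. beta-Lactamase reporter read after 2 h with LiveBLAzer B/G FRET substrate at room temperature.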

[8] = biological target: Androgen receptor (Homo sapiens) (UniProt P10275); experiment: qHTS assay to identify small molecule agonists of the androgen receptor (AR) signaling pathway using the MDA cell line (AID 743040; also: nearly all actives have a fitted effect of over 20% in size)
Outline: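 Luciferase read-out, ONE-Glo, 30 min RT. Cells: MDA-kb2 AR-luc, MMTV promoter with AR and GR response elements. Compound exposure 16 h, 37C, 0% CO2, after 5 h pre-incubation. qHTS agonist mode.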

[9] = qHTS assay to identify small molecule antagonists of the androgen receptor (AR) signaling pathway using the MDA cell line - cell viability counter screen (AID 743041; also: nearly all actives have a fitted effect of over 45% in size)
Outline: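 Cytotoxicity counter screen: MDA-kb2 AR-luc cells, compound + R1881, 16 h, 37C, 0% CO2; CellTiter-Fluor added at 15.5 h, fluorescence read after 30 min.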

[10] = biological target: Androgen receptor (Homo sapiens) (UniProt P10275); experiment: qHTS assay to identify small molecule antagonists of the androgen receptor (AR) signaling pathway using the MDA cell line (AID 743042; also: nearly all actives have a fitted effect of over 55% in size)
Outline: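 MDA-kb2 breast carcinoma cells carrying MMTV-luciferase (AR/GR responsive) were co-treated with compounds and the agonist R1881 for 16 h at 37C. Inhibition read as ONE-Glo luminescence; CellTiter-Fluor fluorescence measured in parallel for cytotoxicity.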

[11] = qHTS assay to identify small molecule antagonists of the thyroid receptor (TR) signaling pathway (AID 743065); also: series mostly up to about 70 µM; nearly all actives have a fitted effect of over 55% in size
Outline: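 GH3.TRE-Luc rat pituitary cells (two TREs driving luciferase) were dosed with compound, then stimulated with 1 nM T3 (final) for 23.5 h at 37 C. ONE-Glo luminescence was the read-out, with CellTiter-Fluor fluorescence as the cytotoxicity counter-screen.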

[12] = test system: thyroid hormone receptor (rat, GH3 cells); experiment: qHTS assay to identify small molecule agonists of the thyroid receptor (TR) signaling pathway (AID 743066; calls by dose curve)
[13] = biological target: Estrogen receptor (Homo sapiens) (UniProt P03372); experiment: qHTS assay to identify small molecule antagonists of the estrogen receptor alpha (ER-alpha) signaling pathway (AID 743069; active = well fitted curve in the direction sought with a large enough effect in the signal ratio in the repeat runs, not every such curve was filed as active; the % refers to the signal ratio)
Outline: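 Beta-lactamase FRET fluorescence is read after 2 hr at room temperature with LiveBLAzer B/G substrate. Before that, ER-alpha-bla HEK293 cells sit 4 hr after plating, then receive compound plus 17beta-estradiol and incubate 18 hr at 37C.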

[14] = qHTS assay to identify small molecule antagonists of the estrogen receptor alpha (ER-alpha) signaling pathway - cell viability counter screen (AID 743074; calls by dose curve;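 also: HEK293 cells carrying ER-alpha-UAS-bla reporter stimulated with 17beta-estradiol; nearly all actives have a fitted effect of over 45% in size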; also: potency is read from the fitted curve at half-maximal effect)
[15] = biological target: Estrogen receptor (Homo sapiens) (UniProt P03372); experiment: qHTS assay to identify small molecule agonists of the estrogen receptor alpha (ER-alpha) signaling pathway (AID 743075; calls by dose curve;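 also: HEK293 GripTite cells with ER-alpha and UAS-driven beta-lactamase reporter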)
[16] = biological target: Estrogen receptor (Homo sapiens) (UniProt P03372); experiment: qHTS assay to identify small molecule agonists of the estrogen receptor alpha (ER-alpha) signaling pathway using the BG1 cell line (AID 743079); also: nearly all actives have a fitted effect of over 20% in size
[17] = qHTS assay to identify small molecule antagonists of the estrogen receptor alpha (ER-alpha) signaling pathway using the BG1 cell line (AID 743080; calls by dose curve;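 also: BG1 cells stimulated with 17beta-estradiol alongside compound; series mostly up to about 70 µM; nearly all actives have a fitted effect of over 25% in size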)
Outline: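 After 5 days in phenol-red-free 10% charcoal-stripped FBS medium, BG1-Luc-4E2 cells were seeded, left 24 h at 37 C, co-treated with compounds and 17beta-estradiol for 21.5 h, then assayed for viability and luciferase.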

[18] = qHTS assay to identify small molecule antagonists of the estrogen receptor alpha (ER-alpha) signaling pathway using the BG1 cell line - cell viability counter screen (AID 743081);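 also: compound given together with 17beta-estradiol as the ER stimulus; series mostly up to about 70 µM; nearly all actives have a fitted effect of over 45% in size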
[19] = biological target: Aromatase (Homo sapiens) (UniProt P11511); experiment: qHTS assay to identify aromatase inhibitors (AID 743083)
[20] = qHTS assay to identify small molecule antagonists of the thyroid receptor (TR) signaling pathway - cell viability counter screen (AID 743064); also: nearly all actives have a fitted effect of over 50% in size; also: potency is read from the fitted curve at half-maximal effect
Outline: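 GH3.TRE-Luc rat pituitary cells dosed after 4 hr plating, co-stimulated with T3 at 1 nM final, incubated 23.5 h at 37 C. Viability measured in the same wells by CellTiter-Fluor fluorescence after 30 min further at 37 C.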

Androgen receptor (Homo sapiens), sequence (P10275 whole entry, looked up): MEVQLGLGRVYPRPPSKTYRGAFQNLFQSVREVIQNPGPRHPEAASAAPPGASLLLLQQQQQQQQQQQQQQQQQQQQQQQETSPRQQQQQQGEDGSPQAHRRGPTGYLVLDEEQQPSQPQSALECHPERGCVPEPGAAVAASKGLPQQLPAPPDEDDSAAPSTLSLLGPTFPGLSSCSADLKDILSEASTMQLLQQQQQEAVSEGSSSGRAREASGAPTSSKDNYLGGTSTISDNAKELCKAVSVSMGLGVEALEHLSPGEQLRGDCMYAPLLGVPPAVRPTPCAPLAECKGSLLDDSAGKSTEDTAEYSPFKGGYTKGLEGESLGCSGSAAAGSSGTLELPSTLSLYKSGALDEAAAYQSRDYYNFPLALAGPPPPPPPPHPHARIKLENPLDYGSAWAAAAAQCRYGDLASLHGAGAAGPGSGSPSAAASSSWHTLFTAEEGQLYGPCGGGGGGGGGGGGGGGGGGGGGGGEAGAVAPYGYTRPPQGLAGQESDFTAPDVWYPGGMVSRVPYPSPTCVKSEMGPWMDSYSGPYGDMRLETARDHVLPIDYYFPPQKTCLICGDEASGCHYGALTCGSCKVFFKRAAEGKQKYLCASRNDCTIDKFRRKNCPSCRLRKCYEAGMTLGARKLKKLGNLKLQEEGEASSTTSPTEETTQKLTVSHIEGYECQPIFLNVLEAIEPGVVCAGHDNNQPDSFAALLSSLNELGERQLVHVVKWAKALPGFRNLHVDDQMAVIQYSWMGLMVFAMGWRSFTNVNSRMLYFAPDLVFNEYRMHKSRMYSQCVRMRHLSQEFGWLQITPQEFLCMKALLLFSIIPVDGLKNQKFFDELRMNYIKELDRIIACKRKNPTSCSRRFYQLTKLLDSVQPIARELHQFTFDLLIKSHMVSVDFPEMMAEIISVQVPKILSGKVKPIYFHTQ
Estrogen receptor (Homo sapiens), sequence (P03372 whole entry, looked up): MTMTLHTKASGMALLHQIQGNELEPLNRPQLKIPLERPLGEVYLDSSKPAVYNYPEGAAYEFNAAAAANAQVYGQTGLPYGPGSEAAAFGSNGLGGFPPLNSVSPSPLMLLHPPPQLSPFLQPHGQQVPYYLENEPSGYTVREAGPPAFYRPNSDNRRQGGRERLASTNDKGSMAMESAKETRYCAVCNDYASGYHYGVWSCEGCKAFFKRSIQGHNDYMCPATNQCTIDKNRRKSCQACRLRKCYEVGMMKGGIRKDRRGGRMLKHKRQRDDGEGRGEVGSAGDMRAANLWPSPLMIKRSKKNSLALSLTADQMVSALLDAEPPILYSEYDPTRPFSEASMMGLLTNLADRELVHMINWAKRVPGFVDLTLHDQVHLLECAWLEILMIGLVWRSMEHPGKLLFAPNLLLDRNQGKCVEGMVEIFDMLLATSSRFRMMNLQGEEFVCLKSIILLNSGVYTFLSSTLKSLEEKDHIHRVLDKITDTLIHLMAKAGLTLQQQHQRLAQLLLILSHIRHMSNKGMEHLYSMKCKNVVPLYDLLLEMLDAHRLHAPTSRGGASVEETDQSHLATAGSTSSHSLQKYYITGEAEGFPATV
Aromatase (Homo sapiens), sequence (P11511 whole entry, looked up): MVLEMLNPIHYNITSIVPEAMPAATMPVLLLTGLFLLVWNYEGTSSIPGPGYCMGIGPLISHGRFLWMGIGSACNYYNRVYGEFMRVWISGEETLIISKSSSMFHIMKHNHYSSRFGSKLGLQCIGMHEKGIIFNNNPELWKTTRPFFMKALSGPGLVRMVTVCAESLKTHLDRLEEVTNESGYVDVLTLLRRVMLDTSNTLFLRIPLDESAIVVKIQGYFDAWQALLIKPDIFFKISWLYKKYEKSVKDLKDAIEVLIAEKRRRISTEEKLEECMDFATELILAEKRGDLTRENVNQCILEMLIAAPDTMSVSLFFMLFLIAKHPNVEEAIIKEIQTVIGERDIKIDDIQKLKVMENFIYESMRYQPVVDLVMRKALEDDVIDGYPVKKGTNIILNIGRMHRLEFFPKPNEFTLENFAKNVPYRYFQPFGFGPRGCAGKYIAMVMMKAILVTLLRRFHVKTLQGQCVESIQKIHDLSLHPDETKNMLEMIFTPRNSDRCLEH

Row | SMILES | Potency [1] | Potency [2] | Potency [3] | Potency [4] | Potency [5] | Potency [6] | Potency [7] | Potency [8] | Potency [9] | Potency [10] | Potency [11] | Potency [12] | Potency [13] | Potency [14] | Potency [15] | Potency [16] | Potency [17] | Potency [18] | Potency [19] | Potency [20]
1 | NCCCC[C@H](NC(=O)[C@@H]1CCCN1C(=O)[C@@H]1CSSC[C@H](N)C(=O)N[C@@H](Cc2ccc(O)cc2)C(=O)N[C@@H](Cc2ccccc2)C(=O)N[C@@H](CCC(N)=O)C(=O)N[C@@H](CC(N)=O)C(=O)N1)C(=O)NCC(N)=O | inactive | inactive | inactive | inactive | inactive | inactive | inactive | inactive | inactive | inactive | inactive | inactive | inactive | inactive | inactive | inactive | inactive | inactive | inactive | –
2 | Oc1ccc(Cl)c2c1CCC2 | inactive | inactive | inactive | inactive | inactive | inactive | inactive | inactive | inactive | inactive | inactive | inactive | – | inactive | inactive | inactive | inactive | inactive | inactive | inactive
3 | C[C@H]1O[C@@H](O[C@H]2CC[C@@]3(C)[C@H](CC[C@@H]4[C@@H]3C[C@@H](O)[C@]3(C)[C@@H](C5=CC(=O)OC5)CC[C@]43O)C2)C[C@H](O)[C@@H]1O[C@H]1C[C@H](O)[C@H](O[C@H]2C[C@H](O)[C@H](O[C@@H]3O[C@H](CO)[C@@H](O)[C@H](O)[C@H]3O)[C@@H](C)O2)[C@@H](C)O1 | 1.34 µM (active) | 1.33 µM (active) | 1.33 µM (active) | 1.5 µM (active) | 268 nM (active) | 1.2 µM (active) | – | – | inactive | – | inactive | inactive | – | 0.268 µM (active) | inactive | – | – | inactive | inactive | inactive
4 | CC(C)Cc1ccc([C@H](C)C(=O)O)cc1 | inactive | inactive | inactive | inactive | inactive | – | – | – | inactive | – | inactive | inactive | inactive | inactive | inactive | inactive | inactive | inactive | inactive | inactive
5 | CC1(C)C[C@@H]1C(=O)N/C(=C\CCCCSC[C@H](N)C(=O)O)C(=O)O | inactive | inactive | inactive | inactive | inactive | inactive | inactive | inactive | inactive | inactive | inactive | inactive | – | inactive | – | – | – | inactive | inactive | inactive
6 | O=C(CCCCCCCCc1cccnc1)N1CCC(C=C(c2ccccc2)c2ccccc2)CC1 | 34.7 µM (active) | 48.6 µM (active) | 24.3 µM (active) | 24.3 µM (active) | inactive | – | inactive | inactive | inactive | inactive | – | – | – | 43.6 µM (active) | – | – | – | – | – | 27.3 µM (active)

From PubChem BioAssay (Tox21)
